In PubChem BioAssay one finds composite z-score and z-score data, which are given here for five molecules.

Activity calls are given as the source filed them. Unless noted, the rule behind the calls is not given here.

In test [1] the test system is Wnt5a (protein binding on small-molecule microarray). Kind of test: small molecules binding Wnt5a protein – biophysical, small-molecule microarray, 635/667 nm fluorescence, primary screen (AID 1142).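 Note: fluorescence read at 667 nm with signal to noise per printed feature.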 The following applies: 635 nm fluorescence, higher = more signal.
Test [2] in a line: ATP-based viability of Huh7 replicon cells – cell-based, CellTiter-Glo luminescence, basal, 48 h, cytotoxicity control for HCV replication inhibitor project, primary screen (AID 1143).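 Note: Huh7 hepatoma cells carrying a hepatitis C replication reporter with no stimulus; test concentration not given here.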 The following applies: higher = more signal, called active from +8 up or from −8 down. For orientation: A replicon is a self-replicating genome or part of one, used to study replication in cells.
Test [3] is described as follows: Pseudomonas biofilm growth suppression – PAO1 strain, BacTiter-Glo luminescence, LB-PBS, primary screen (AID 1144). The conditions noted are these: P. aeruginosa PAO1 biofilm, 12 h, higher = more signal.
The nature of test [4]: basal CRE-LacZ reporter activity in PC12 – cell-based, unstimulated, primary screen (AID 1145). The conditions noted are these: no forskolin, luminescence, 4.5 h, higher = more signal, called active from +8 up or from −8 down.
Test [5] in a line: forskolin-driven CRE-LacZ activity in PC12 – cell-based, CRE-LacZ reporter, forskolin-stimulated, primary screen (AID 1146).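 Note: PC12 cells with 6xCRE LacZ reporter stimulated by forskolin 10 µM; beta-galactosidase reporter signal reflecting CREB driven transcription.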 The following applies: luminescence, 4.5 h, higher = more signal, called active from +8 up or from −8 down.
For test [6], the target named is Streptavidin (Streptomyces avidinii) (UniProt P22629). Kind of test: compounds binding control protein streptavidin – biophysical, small-molecule microarray, 635/667 nm fluorescence, artefact control for SMM compound annotation, primary screen (AID 1147).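 Note: signal reflects streptavidin binding to arrayed compounds as a control protein.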 The following applies: higher = more signal.
Sequence of Streptavidin (Streptomyces avidinii) (P22629 whole entry, looked up): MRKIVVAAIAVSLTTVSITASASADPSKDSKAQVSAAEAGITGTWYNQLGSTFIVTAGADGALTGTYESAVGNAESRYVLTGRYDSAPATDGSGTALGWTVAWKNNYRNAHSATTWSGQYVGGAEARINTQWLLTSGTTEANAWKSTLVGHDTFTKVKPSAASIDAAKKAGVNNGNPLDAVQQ
Test [7] can be described thus: probe aInhba binding on compound microarray – biochemical, small-molecule microarray, 635/667 nm fluorescence, primary screen (AID 1148).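 Note: score merges 667nm spot fluorescence with signal-to-noise for antibody binding to printed compounds.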 The following applies: higher = more signal.
Test [8] deals with Torsin-1A (Homo sapiens) (UniProt O14656). Kind of test: TOR1A wild-type binding on microarray – cell lysate, small-molecule microarray, lysate, 635/667 nm, primary screen (AID 1149). The conditions noted are these: COS7 hTOR1A-WT lysate, 635 nm fluorescence, higher = more signal.
Sequence of Torsin-1A (Homo sapiens) (O14656 whole entry, looked up): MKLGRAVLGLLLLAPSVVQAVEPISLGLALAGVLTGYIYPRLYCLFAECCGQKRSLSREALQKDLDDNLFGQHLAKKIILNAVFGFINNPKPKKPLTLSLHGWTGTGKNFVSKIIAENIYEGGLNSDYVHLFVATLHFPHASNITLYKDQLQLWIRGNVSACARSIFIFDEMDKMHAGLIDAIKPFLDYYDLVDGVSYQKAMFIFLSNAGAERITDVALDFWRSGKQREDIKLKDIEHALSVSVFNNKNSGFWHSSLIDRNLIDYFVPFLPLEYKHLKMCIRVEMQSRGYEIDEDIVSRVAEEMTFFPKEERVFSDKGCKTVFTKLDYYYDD
For test [9] the target is unchanged. In words: torsin A mutant lysate binding on microarrays – cell lysate, small-molecule microarray, COS7 lysate, 635/667 nm fluorescence, primary screen (AID 1150).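 Note: score pools 667 nm emission and signal to noise measuring lysate protein binding.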 The conditions noted are these: COS7 hTOR1A mutant lysate, 635 nm fluorescence, higher = more signal.
For test [10], the system named is Sonic hedgehog protein (Shh). Kind of test: Sonic hedgehog microarray binding compounds – biochemical, small-molecule microarray, 635/667 nm fluorescence, primary screen (AID 1151).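 Note: Shh protein binding to compounds spotted on small-molecule microarray slides; score combines spot fluorescence intensity with signal-to-noise across triplicate slides.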 The following applies: 635 nm fluorescence, higher = more signal.
A short description of test [11]: optical density shifts of acrAB sulA E. coli – strain DRC41, OD650, 48 h, E. coli filamentation inducer project, primary screen (AID 1152).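 Note: E. coli MC1000 strain DRC41 lacking acrAB efflux pump and sulA.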 The conditions noted are these: higher = more signal, called active from +8 up or from −8 down.
Test [12] can be described thus: probe aLefty1 binding on compound microarray – biochemical, small-molecule microarray, 635/667 nm fluorescence, primary screen (AID 1153).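 Note: score merges spot fluorescence with signal-to-noise ratio from the scanned slide images.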 The following applies: higher = more signal.
Test [13] is described as follows: plasmodial surface anion channel blockers, osmotic lysis – cell-based, P. falciparum Indochina, OD700, 1 h, primary screen (AID 1154). The conditions noted are these: P. falciparum Indochina infected RBC osmotic lysis, higher = more signal, called active from +8 up or from −8 down.
A short description of test [14]: plasmodial surface anion channel blockers, osmotic lysis – cell-based, P. falciparum Indochina, OD700, 2 h, primary screen (AID 1155).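 Note: lysis reports solute entry through the parasite surface anion channel PSAC.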 The conditions noted are these: P. falciparum Indochina infected erythrocytes, higher = more signal, called active from +8 up or from −8 down.
Test [15] can be described thus: changes in parasitized red cell lysis, either direction – P. falciparum Indochina, OD700, 3 h, PSAC antagonist project, primary screen (AID 1156). The conditions noted are these: P. falciparum-infected erythrocytes, osmotic lysis, higher = more signal, called active from +8 up or from −8 down.
Test [16] can be described thus: plasmodial surface anion channel blockers, osmotic lysis – cell-based, P. falciparum Indochina, OD700, 18 h, primary screen (AID 1157). The following applies: P. falciparum Indochina infected erythrocytes, osmotic lysis OD700, 18 h; higher = more signal, called active from +8 up or from −8 down.
Test [17] in a line: S6 kinase pathway phospho-S6 level changes – cell-based, A549, cytoblot, luminescence, serum-stimulated, primary screen (AID 1158).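 Note: serum-stimulated A549 lung adenocarcinoma cells; signal is phosphorylated S6 detected by cytoblot immunostaining with HRP secondary.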 The following applies: 5 h, higher = more signal.
Test [18] concerns the target NADPH oxidase 2 (Homo sapiens) (UniProt P04839). In words: compounds shifting NOX2 Amplex Red fluorescence – cell-based, HEK293-NOX2, PMA-stimulated, NOX inhibitor project, primary screen (AID 1159). Note: test concentration not given here. The conditions noted are these: 45 min, higher = more signal, called active from +8 up or from −8 down.
In test [19] the target is NADPH oxidase 4 (Homo sapiens) (UniProt Q9NPH5). In words: compounds shifting NOX4 Amplex Red fluorescence – cell-based, HEK293-NOX4, tetracycline-induced, NOX inhibitor project, primary screen (AID 1160). The conditions noted are these: HEK293-NOX4, Amplex Red H2O2 fluorescence, 45 min; higher = more signal, called active from +8 up or from −8 down.
Sequence of NADPH oxidase 4 (Homo sapiens) (Q9NPH5 whole entry, looked up): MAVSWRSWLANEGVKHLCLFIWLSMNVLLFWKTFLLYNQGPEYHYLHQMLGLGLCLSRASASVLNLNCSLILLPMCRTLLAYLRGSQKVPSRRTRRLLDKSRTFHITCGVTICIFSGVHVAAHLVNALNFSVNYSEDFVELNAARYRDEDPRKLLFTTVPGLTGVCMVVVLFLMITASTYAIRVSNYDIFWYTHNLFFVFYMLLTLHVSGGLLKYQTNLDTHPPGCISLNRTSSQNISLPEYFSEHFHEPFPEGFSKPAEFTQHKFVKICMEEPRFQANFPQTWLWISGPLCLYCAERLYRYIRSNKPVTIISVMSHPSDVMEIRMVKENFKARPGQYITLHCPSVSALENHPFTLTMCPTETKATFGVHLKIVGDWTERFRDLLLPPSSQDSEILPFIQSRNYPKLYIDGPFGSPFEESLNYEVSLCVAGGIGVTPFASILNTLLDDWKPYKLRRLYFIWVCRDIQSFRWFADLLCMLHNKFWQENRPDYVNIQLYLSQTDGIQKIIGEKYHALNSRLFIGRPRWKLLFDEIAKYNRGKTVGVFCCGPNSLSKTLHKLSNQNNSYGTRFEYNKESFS
In test [20] the target is NADPH oxidase 5 (Homo sapiens) (UniProt Q96PH1). Kind of test: compounds shifting NOX5 Amplex Red fluorescence – cell-based, HEK293-NOX5, NOX inhibitor project, primary screen (AID 1161). The following applies: HEK293-NOX5, ionomycin, 45 min, higher = more signal.
Sequence of NADPH oxidase 5 (Homo sapiens) (Q96PH1 whole entry, looked up): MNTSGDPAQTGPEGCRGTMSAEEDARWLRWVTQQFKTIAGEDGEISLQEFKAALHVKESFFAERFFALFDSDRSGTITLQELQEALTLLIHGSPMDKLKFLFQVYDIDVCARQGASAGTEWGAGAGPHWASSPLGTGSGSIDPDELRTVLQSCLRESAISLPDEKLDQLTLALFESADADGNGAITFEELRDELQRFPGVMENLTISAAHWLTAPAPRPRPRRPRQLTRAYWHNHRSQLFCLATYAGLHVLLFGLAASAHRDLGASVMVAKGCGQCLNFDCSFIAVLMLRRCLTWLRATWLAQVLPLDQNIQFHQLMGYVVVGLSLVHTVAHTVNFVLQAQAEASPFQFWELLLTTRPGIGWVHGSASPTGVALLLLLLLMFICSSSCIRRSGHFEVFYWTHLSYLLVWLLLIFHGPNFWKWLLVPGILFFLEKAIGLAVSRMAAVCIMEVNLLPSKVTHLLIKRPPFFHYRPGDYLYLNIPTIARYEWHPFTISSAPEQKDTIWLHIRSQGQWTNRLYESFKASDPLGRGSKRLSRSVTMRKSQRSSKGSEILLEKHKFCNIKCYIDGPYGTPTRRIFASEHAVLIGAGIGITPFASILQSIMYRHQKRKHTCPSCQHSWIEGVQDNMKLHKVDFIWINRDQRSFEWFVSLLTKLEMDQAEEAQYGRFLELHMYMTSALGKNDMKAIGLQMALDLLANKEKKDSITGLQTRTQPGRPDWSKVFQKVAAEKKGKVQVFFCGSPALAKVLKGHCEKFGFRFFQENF

Sequence of NADPH oxidase 2 (Homo sapiens) (P04839 whole entry, looked up): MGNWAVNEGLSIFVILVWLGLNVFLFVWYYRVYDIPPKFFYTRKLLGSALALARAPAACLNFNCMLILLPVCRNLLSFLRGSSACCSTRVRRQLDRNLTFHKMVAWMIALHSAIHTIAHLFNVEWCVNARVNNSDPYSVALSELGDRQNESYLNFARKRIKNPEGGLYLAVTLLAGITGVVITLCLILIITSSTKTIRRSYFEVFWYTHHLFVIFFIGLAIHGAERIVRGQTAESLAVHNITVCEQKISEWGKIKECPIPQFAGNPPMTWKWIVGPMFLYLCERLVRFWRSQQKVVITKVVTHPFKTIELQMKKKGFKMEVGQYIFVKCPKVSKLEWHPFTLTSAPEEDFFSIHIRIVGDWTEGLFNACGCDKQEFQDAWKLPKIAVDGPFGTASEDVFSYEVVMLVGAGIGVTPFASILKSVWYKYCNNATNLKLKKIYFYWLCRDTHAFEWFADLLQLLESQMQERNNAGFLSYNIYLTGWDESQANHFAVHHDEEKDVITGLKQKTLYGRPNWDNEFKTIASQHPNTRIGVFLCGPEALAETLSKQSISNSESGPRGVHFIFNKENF

Take `Cc1ccc(S[C@]2(C(=O)NC3CC3)CC(=O)N(Cc3ccccc3)[C@@H]2c2ccc(CO)cc2I)cc1`: the composite z-score in [1] is -0.232; in [6], -0.716; in test [7], 0.235; with Torsin-1A (Homo sapiens) [8], -1.19; in the test with Torsin-1A (Homo sapiens) [9], -1.63; in test [10], -0.517. In [12], this molecule showed a composite z-score of 0.238. In addition, the z-score in test [2] is -2.1 (inactive); in test [3], -0.0682 (inactive); in [4] it was 1.04 (inactive); in test [5] it was 1.03 (inactive); in [11], 1.24 (inactive); in [13], 7.63 (inactive). Further, the z-score in [14] is 1.12 (inactive); in [15], -0.282 (inactive); in [16] it was 0.401 (inactive); in [17] it was 0.402; in test [18], 1.7 (inactive); in test [19], -1.16 (inactive). The z-score in test [20] worked out at 1.1.

Turning to `O=C1NC(=O)C2C1C=CC(C(O)c1cccs1)N2Nc1ccc(Cl)cc1Cl` (stereo not given), the composite z-score in [1] was -0.0653; in test [6] it was -0.695; in [7], -0.118; with Torsin-1A (Homo sapiens) [8], 0.352; with Torsin-1A (Homo sapiens) [9], 0.112; in test [10], -0.0963. Besides, the composite z-score in test [12] is -0.012. The z-score in [2] is 0.0581 (inactive); in test [3], -0.24 (inactive); in test [4], -0.136 (inactive); in test [5] it was -0.109 (inactive); in [11] it was -0.713 (inactive); in test [13], 2.33 (inactive). Moreover, the z-score was 1.32 (inactive) in test [14]; -0.0207 (inactive) in [15]; 1.34 (inactive) in test [16]; -0.27 in test [17]; -0.483 (inactive) in [18]; -4.81 (inactive) in test [19]. Further, in test [20], the z-score was -1.57.

With `C=C(/C(=C/C[C@H](OC(C)=O)c1ccccc1OCCO)c1cnc2ccccc2c1)C(C)C`, the composite z-score in test [1] turned out to be 0.025; in [6] it was 0.533; in test [7] it was 0.0543; with Torsin-1A (Homo sapiens) [8], 0.316; in the test with Torsin-1A (Homo sapiens) [9] it was 0.0233; in [10] it was 1.09. The same molecule yielded a composite z-score in [12] of -0.0654. The z-score is -1.61 (inactive) in test [2]; 0.445 (inactive) in test [3]; 4.98 (inactive) in [4]; 1.49 (inactive) in test [5]; -0.564 (inactive) in [11]; 9.77 (active) in test [13]. Further, the z-score in test [14] is 1.55 (inactive); in test [15] it was 1.29 (inactive); in test [16], 0.724 (inactive); in test [17], 0.193; in test [18] it was -0.353 (inactive); in [19] it was -0.402 (inactive). Besides, the z-score in test [20] was -1.08.

For the molecule `COC(=O)[C@]1(CCC(=O)OC(C)(C)C)N=C(c2ccc(OCCCO)cc2)O[C@@H]1c1ccccc1CN=[N+]=[N-]`, the composite z-score is 0.714 in test [1]; 0.0874 in test [6]; 0.24 in test [7]; -0.351 with Torsin-1A (Homo sapiens) [8]; -0.0282 in the test with Torsin-1A (Homo sapiens) [9]; 0.712 in test [10]. Further, in test [12], the composite z-score stood at 0.235. For the same molecule, the z-score is -4.56 (inactive) in test [2]; 0.283 (inactive) in test [3]; 1.77 (inactive) in test [4]; -0.955 (inactive) in [5]; -1.68 (inactive) in test [11]; 30.3 (active) in test [13]. For the same molecule, the z-score was 28.3 (active) in test [14]; -0.615 (inactive) in [15]; 5.71 (inactive) in test [16]; -0.0021 in test [17]; -3.48 (inactive) in test [18]; -1.72 (inactive) in [19]. In addition, the z-score in test [20] was -2.41.

In the case of `CN(C)CCCC[C@@H]1NC(=O)[C@@H]2C[C@H](C(=O)NCCCCCCN)[C@H](c3cccc(OCCO)c3)N2C1=O`, the composite z-score in [1] stood at 0.017; in test [6] it was 2.1; in test [7] it was 0.831; with Torsin-1A (Homo sapiens) [8], 1.17; with Torsin-1A (Homo sapiens) [9], 1.99; in [10] it was 0.68. Besides, the composite z-score in [12] came to 1.1. Further, the z-score is -0.96 (inactive) in test [2]; 0.168 (inactive) in [3]; 0.139 (inactive) in test [4]; -0.347 (inactive) in test [5]; -0.3 (inactive) in test [11]; 3.07 (inactive) in [13]. The z-score was 0.198 (inactive) in [14]; 1.87 (inactive) in test [15]; 0.105 (inactive) in [16]; 0.292 in test [17]; 0.956 (inactive) in test [18]; 1.14 (inactive) in [19]. In addition, the z-score in [20] came out at 0.941.
